Data: PubChem BioAssay (NCATS)
“And” between values parts separate entries of the source, which are not always exact repeats. Equal values may be shown once. Inconclusive results are not listed. Unmarked numbers belong to inactive results. The source made the active and inactive calls. Calls follow the shape of the dose curve; as a rule, active = well fitted curve in the direction sought with a large enough effect; inconclusive = small, poorly fitted or top-dose-only effect, or another doubt; inactive = no such curve, though single readings can be large; an effect the other way counts as inactive or inconclusive.

Test: qHTS of pediatric cancer cell lines to identify multiple opportunities for drug repurposing: Confirmatory screen for BT-12 cells (AID 1347112); also: nearly all actives have a fitted effect of over 55% in size; as to activity change, negative = cytotoxic: % is scaled to controls: 0 for no effect and ±100 for the full control effect
Settings: BT-12 rhabdoid tumor cells, viability; series mostly up to 45.9 µM; activity change, negative = cytotoxic: at the top concentration
Summary of the method: (§1)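 Viability after 48 h compound treatment at 37C, 500-1,000 cells/well, read as ATP luminescence with CellTiter-Glo. Primary screens used 11-point (MIPE, 0.78 nM-46 µM) or 8-point (NPC, 0.59 nM-46 µM) final concentrations; follow-up screens used 11-point dilutions.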
Potency is read from the fitted curve at half-maximal effect.

Structure (SMILES)	Potency	activity change, negative = cytotoxic
CC[C@]1(O)C[C@@H]2CN(CCc3c([nH]c4ccccc34)[C@@](C(=O)OC)(c3cc4c(cc3OC)N(C)[C@H]3[C@@](O)(C(=O)OC)[C@H](OC(C)=O)[C@]5(CC)C=CCN6CC[C@]43[C@@H]65)C2)C1	1.65 µM (active) and 1.85 µM (active)	–
O=C(O)c1ccc(-c2cc3cccnc3c(-c3ccc4nonc4c3)n2)cc1	4.14 µM (active)	–
CC(=O)Nc1ccc([C@H](C)C(=O)Nc2ncc(C(C)C)s2)cc1	3.69 µM (active)	–
CC(C)n1nc(-c2ccc3oc(N)nc3c2)c2c(N)ncnc21	0.117 µM (active)	–
COc1cc2ncnc(Nc3ccc(F)c(Cl)c3)c2cc1OCCCN1CCOCC1	42.7 µM (active)	–
CO[C@H]1C[C@@H]2CC[C@@H](C)[C@@](O)(O2)C(=O)C(=O)N2CCCC[C@@H]2C(=O)O[C@H]([C@H](C)C[C@@H]2CC[C@H](OCCO)[C@H](OC)C2)CC(=O)[C@H](C)C=C(C)[C@@H](O)[C@@H](OC)C(=O)[C@H](C)C[C@H](C)C=CC=CC=C1C	–	-25.2%
NS(=O)(=O)c1cccc2c1C(=O)c1cccc(O)c1C2=O	1.04 µM (active)	–
CC1(C)CCC[C@@]2(C)[C@@H]1CC[C@@]1(C)OC(=O)C[C@H]21	–	-1.58%
NC1=N[C@@]2(c3cc(NC(=O)c4ccc(F)cn4)ccc3F)COC[C@@H]2CS1	–	-18.1%
CC=C(C)C(=O)O[C@H]1C(C)=C[C@]23C(=O)[C@@H](C=C(CO)[C@@H](O)[C@]12O)[C@H]1[C@@H](C[C@H]3C)C1(C)C	–	-4.27%
CN[C@@H](C)C(=O)N[C@H]1CN(C(=O)CC(C)C)CC[C@H]2CC[C@@H](C(=O)NC(c3ccccc3)c3ccccc3)N2C1=O	–	-7.01%
OC[C@H]1O[C@@H](n2cnc3c2NC=NC[C@@H]3O)C[C@H]1O	–	-7.82%

Test: qHTS of pediatric cancer cell lines to identify multiple opportunities for drug repurposing: Confirmatory screen for DAOY cells (AID 1347114); also: nearly all actives have a fitted effect of over 65% in size; as to activity change, negative = cytotoxic: % is scaled to controls: 0 for no effect and ±100 for the full control effect
Settings: DAOY medulloblastoma cells viability, cytotoxicity qHTS; series mostly up to 45.9 µM; activity change, negative = cytotoxic: at the top concentration
Summary of the method: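 Viability measured as metabolically active cells via CellTiter-Glo luminescence following 48 hours of compound exposure, 11-point dilutions in confirmatory testing. 500-1,000 cells/well plated 5 hours before dosing; controls were DMSO and 2.3 µM bortezomib.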

Structure (SMILES)	Potency	activity change, negative = cytotoxic
CNC1CCC(N(Cc2cccc(-c3ccncc3)c2)C(=O)c2sc3c(F)ccc(F)c3c2Cl)CC1 (configuration not stated)	20.8 µM (active)	–
CCOc1ccc(Nc2nc(-c3c(C)nc4ccccn34)cs2)cc1	0.0465 µM (active)	–
CC[C@]1(O)C[C@@H]2CN(CCc3c([nH]c4ccccc34)[C@@](C(=O)OC)(c3cc4c(cc3OC)N(C)[C@H]3[C@@](O)(C(=O)OC)[C@H](OC(C)=O)[C@]5(CC)C=CCN6CC[C@]43[C@@H]65)C2)C1	208 nM (active) and 233 nM (active)	–
CN(C)C1CCN(C(=O)c2ccc(NC(=O)Nc3nc(N4CCOCC4)nc(N4CCOCC4)n3)cc2)CC1	14.7 µM (active)	–
CC(=O)Nc1ccc([C@H](C)C(=O)Nc2ncc(C(C)C)s2)cc1	4.65 µM (active)	–
CC(C)n1nc(-c2ccc3oc(N)nc3c2)c2c(N)ncnc21	5.85 µM (active)	–
COc1cc2ncnc(Nc3ccc(F)c(Cl)c3)c2cc1OCCCN1CCOCC1	38 µM (active)	–
Cc1nnc(C(C)C)n1C1C[C@H]2CC[C@@H](C1)N2CC[C@H](NC(=O)C1CCC(F)(F)CC1)c1ccccc1 (some centres not stated)	–	-0.481%
NS(=O)(=O)c1cccc2c1C(=O)c1cccc(O)c1C2=O	2.33 µM (active)	–
CO[C@H]1C=CC=C(C)C(=O)NC2=CC(=O)C(NCCN(C)C)=C(C[C@@H](C)C[C@H](OC)[C@@H](O)[C@@H](C)C=C(C)[C@@H]1OC(N)=O)C2=O	18.5 µM (active)	–
CC1(C)CCC[C@@]2(C)[C@@H]1CC[C@@]1(C)OC(=O)C[C@H]21	–	-37.8%
NC1=N[C@@]2(c3cc(NC(=O)c4ccc(F)cn4)ccc3F)COC[C@@H]2CS1	–	-7.1%
OC[C@H]1O[C@@H](n2cnc3c2NC=NC[C@@H]3O)C[C@H]1O	–	1.7%

Test: qHTS of pediatric cancer cell lines to identify multiple opportunities for drug repurposing: Confirmatory screen for BT-37 cells (AID 1347117); also: nearly all actives have a fitted effect of over 55% in size;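 as to activity change, negative = cytotoxic: plate controls were DMSO for no effect and bortezomib for full effect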
Settings: BT-37 pediatric cancer cells, viability; series mostly up to 45.9 µM; activity change, negative = cytotoxic: at the top concentration
Summary of the method: as §1

Structure (SMILES)	Potency	activity change, negative = cytotoxic
CNC1CCC(N(Cc2cccc(-c3ccncc3)c2)C(=O)c2sc3c(F)ccc(F)c3c2Cl)CC1 (configuration not stated)	20.8 µM (active)	–
CCOc1ccc(Nc2nc(-c3c(C)nc4ccccn34)cs2)cc1	0.293 µM (active)	–
CC[C@]1(O)C[C@@H]2CN(CCc3c([nH]c4ccccc34)[C@@](C(=O)OC)(c3cc4c(cc3OC)N(C)[C@H]3[C@@](O)(C(=O)OC)[C@H](OC(C)=O)[C@]5(CC)C=CCN6CC[C@]43[C@@H]65)C2)C1	737 nM (active) and 1.17 µM (active)	–
CN(C)C1CCN(C(=O)c2ccc(NC(=O)Nc3nc(N4CCOCC4)nc(N4CCOCC4)n3)cc2)CC1	0.147 µM (active)	–
CC(=O)Nc1ccc([C@H](C)C(=O)Nc2ncc(C(C)C)s2)cc1	4.14 µM (active)	–
CC(C)n1nc(-c2ccc3oc(N)nc3c2)c2c(N)ncnc21	0.0369 µM (active)	–
COc1cc2ncnc(Nc3ccc(F)c(Cl)c3)c2cc1OCCCN1CCOCC1	13.5 µM (active)	–
NS(=O)(=O)c1cccc2c1C(=O)c1cccc(O)c1C2=O	0.737 µM (active)	–
CO[C@H]1C=CC=C(C)C(=O)NC2=CC(=O)C(NCCN(C)C)=C(C[C@@H](C)C[C@H](OC)[C@@H](O)[C@@H](C)C=C(C)[C@@H]1OC(N)=O)C2=O	1.17 µM (active)	–
CC1(C)CCC[C@@]2(C)[C@@H]1CC[C@@]1(C)OC(=O)C[C@H]21	–	-3.57%
NC1=N[C@@]2(c3cc(NC(=O)c4ccc(F)cn4)ccc3F)COC[C@@H]2CS1	–	-16.1%
CC=C(C)C(=O)O[C@H]1C(C)=C[C@]23C(=O)[C@@H](C=C(CO)[C@@H](O)[C@]12O)[C@H]1[C@@H](C[C@H]3C)C1(C)C	–	6.8%
